Many of the other results were omitted from the sample, so hits are more common in it than they were.
nsP2pro inh – inhibitors of chikungunya virus nsP2 protease. FRET peptide cleavage, nsP2pro, fluorescence 1 h. Q8JUX6. hit rate 1.1% among 31,000. Potency, µM (doses to about 24.9 µM), for the others: at the top dose activity change, negative = inhibition, usual class: inhibitors; also: nearly all actives have a fitted effect of over 60% in size
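Purified recombinant nsP2pro (150 nM final) in 10 mM Tris-HCl pH 8.0 with 0.01% Tween 20 was preincubated 15 min at room temperature with compound (7 concentrations, up to 25 uM). FRET peptide 2 substrate (2.5 uM final) was then added; fluorescence was read after 1 h.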
nsP2 cell sec – inhibits CHIKV nsP2 protease in cells | Potency, µM (doses to about 51.1 µM), for the others: top-dose activity change, negative = inhibition, most hits filed as inhibitors | hit rate 10% among 450 | shares compounds with nsP2pro inh | cell-based CHIKV nsP2 protease reporter assay | AID 1964100; also: nearly all actives have a fitted effect of over 70% in size
CHIKV NSP2 FL – full-length CHIKV NSP2 protease inhibition, selectivity | shares compounds with nsP2pro inh | Full-length CHIKV NSP2 protease enzymatic counterscreen | Potency, µM (highest dose often 50.7 µM), inactives show at the highest dose activity change, negative = inhibition, actives largely listed as inhibitors | hit rate 39% among 410 | AID 1964101; also: nearly all actives have a fitted effect of over 65% in size
Furin counterscr – selectivity counter-screen for CHIKV nsP2 protease inhibitors: human furin | shares compounds with nsP2pro inh | Recombinant human furin enzymatic counterscreen, fluorogenic substrate | Potency, µM (titrated, usually from 50.6 µM), without a hit: at the highest dose activity change, negative = inhibition, actives largely listed as inhibitors | hit rate 6% among 410
Target sequence (P09958 whole entry, looked up): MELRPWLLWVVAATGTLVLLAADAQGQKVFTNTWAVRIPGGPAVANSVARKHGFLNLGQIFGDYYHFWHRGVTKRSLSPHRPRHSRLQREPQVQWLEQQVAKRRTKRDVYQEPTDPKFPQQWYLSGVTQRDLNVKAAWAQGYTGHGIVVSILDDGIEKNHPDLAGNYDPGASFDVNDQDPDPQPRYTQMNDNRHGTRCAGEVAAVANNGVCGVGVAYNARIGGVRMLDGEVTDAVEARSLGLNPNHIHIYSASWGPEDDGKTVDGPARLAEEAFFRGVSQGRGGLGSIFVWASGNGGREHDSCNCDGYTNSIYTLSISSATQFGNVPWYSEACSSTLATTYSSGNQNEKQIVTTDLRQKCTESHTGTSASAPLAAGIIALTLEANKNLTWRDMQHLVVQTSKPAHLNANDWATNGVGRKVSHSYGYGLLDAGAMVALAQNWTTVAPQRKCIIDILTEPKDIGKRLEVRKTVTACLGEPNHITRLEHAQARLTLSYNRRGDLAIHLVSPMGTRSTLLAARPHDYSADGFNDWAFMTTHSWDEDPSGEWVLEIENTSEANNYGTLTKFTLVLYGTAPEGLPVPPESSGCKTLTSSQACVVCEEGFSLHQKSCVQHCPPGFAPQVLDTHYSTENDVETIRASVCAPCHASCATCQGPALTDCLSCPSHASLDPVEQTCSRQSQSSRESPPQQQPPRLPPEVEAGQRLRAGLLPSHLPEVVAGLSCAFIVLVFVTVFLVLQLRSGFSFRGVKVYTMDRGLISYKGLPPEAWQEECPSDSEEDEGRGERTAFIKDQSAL
NS23 peptide cs – blocks CHIKV nsP2 protease cleavage of endogenous NS2/3 peptide; Potency, µM (series often up to 51 µM), inactives show at the highest dose activity change, negative = inhibition, most hits filed as inhibitors; AID 1964103; shares compounds with nsP2pro inh; Purified CHIKV nsP2 protease, endogenous NS2/3 peptide cleavage; hit rate 34% among 410; also: nearly all actives have a fitted effect of over 55% in size
Papain counter – selectivity counter-screen for CHIKV nsP2 protease inhibitors: papain. hit rate 5% among 410. shares compounds with nsP2pro inh. Potency, µM (series often up to 51 µM), for the others: at the top dose activity change, negative = inhibition, usual class: inhibitors. purified papain protease activity, enzymatic inhibition
nsP2pro confirm – CHIKV nsP2 protease inhibition, confirmatory qHTS | shares compounds with nsP2pro inh | CHIKV nsP2 protease enzymatic activity, qHTS | Potency, µM (doses to about 25.5 µM), for the others: top-dose activity change, negative = inhibition, usual class: inhibitors | hit rate 43% among 410 | AID 1964105; also: nearly all actives have a fitted effect of over 75% in size
HCV NS3 4A cs – inhibits HCV NS3/4A protease in an nsP2pro selectivity counterscreen. shares compounds with nsP2pro inh. HCV NS3/4A protease biochemical counterscreen. Potency, µM (titrated, usually from 50.9 µM), hits mostly inhibitors. hit rate 20% among 410. AID 1964106; also: nearly all actives have a fitted effect of over 55% in size
An asterisk follows results filed as active; i = inactive; ? = inconclusive; [ ] = remark or other dose. Calls follow the shape of the full dose curve. % is scaled to controls: 0 for no effect and ±100 for the full control effect; potency is read from the fitted curve at half-maximal effect.

SMILES	nsP2pro inh	others
Cc1cc(-c2nnc3n2CCCCC3)c(C)n1-c1ccc([N+](=O)[O-])cc1	-12%
CC(C)n1nccc1-c1ncccc1COc1cccc(O)c1C=O	-20%
CC(C)(C)c1ccc(CN2CC3(COCC2=O)CN(c2cnccn2)C3)cc1	i
CNC(=O)c1ccccc1Nc1nc(Nc2ccc3c(c2OC)CCC[C@H](N2CCN(CCO)CC2)C3)ncc1Cl	84%
Cc1ccc(S(=O)(=O)Nc2ccncc2C(=O)Nc2nc(-c3ccccc3)cs2)cc1	4%
O=C1CCCC2=C1C(c1ccccc1)N=C(Nc1nc3ccccc3o1)N2 (centres undefined)	4%
Cc1ccnc(NC(=S)N2CC[C@@H](Nc3cccc(C(F)(F)F)c3)C2)c1	4%
CC1CCCCCCCc2cc(O)cc(O)c2C(=O)O1 (centres undefined)	134%
Nc1ccc(C(=O)Nc2ccc(-c3nc4ccccc4[nH]3)cc2)cc1Cl	-8%
CC(N)Cc1c[nH]c2ccccc12 (centres undefined)	-12%
O=C(COc1ccccc1CNc1ccc(F)cc1)Nc1ccc(Cl)cc1	29%
Cc1ccc(-c2nc(CN3CCCC3=O)no2)cc1	-3%
Cc1ccc(S(=O)(=O)Nc2cnccc2C(=O)Nc2nc(-c3ccccc3Cl)cs2)cc1	i
Cc1ccc(Cc2c(C)nc3nc(SCC(=O)NCCN4CCNCC4)nn3c2C)cc1	7%
CCOC(=O)c1cn(C2CN(C(=O)Cc3cccc(Cl)c3)C2)nn1	-15%
O=C(O)Cc1ccc(O)c(O)c1	?	nsP2 cell sec=-3%;CHIKV NSP2 FL=-23%;Furin counterscr=-5%;NS23 peptide cs=?;Papain counter=-7%;nsP2pro confirm=9µM*;HCV NS3 4A cs=8.2µM*
CN1Cc2ccccc2NC(=O)C12CCNC2 (centres undefined)	-16%[39.2 µM]
NCCS[As](SCCN)c1ccc(Nc2nc(N)nc(N)n2)cc1	36%
COC1=C(OC)C(=O)C(CC=C(C)CCC=C(C)CCC=C(C)CCC=C(C)CCC=C(C)CCC=C(C)CCC=C(C)CCC=C(C)CCC=C(C)CCC=C(C)C)=C(C)C1=O	-3%[2.68 µM]
O=C1CCCC2=C1C(c1[nH]ncc1Cl)N=C(Nc1nc3cc(F)ccc3o1)N2 (centres undefined)	i
O=C(Nc1ccc(Cl)nc1)Nc1nnc(-c2ccncc2)s1	i
CCNC(=O)N[C@@H]1C=C[C@@H](c2c(C)nn(-c3ccc(C(C)(C)C)cc3)c2C)C1	-6%[39.2 µM]
CC(C)CN(CC(=O)N(CCCN1CCCC1=O)CC(N)=O)C(=O)CNCCc1ccccc1F	10%
CC1(C)OC(=O)C=C[C@@]2(C)C1CC(=O)[C@]1(C)C2CC[C@@]2(C)[C@H](c3ccoc3)OC(=O)[C@H]3O[C@]321 (some centres undefined)	3.4µM*	nsP2 cell sec=5%[17.6 µM];CHIKV NSP2 FL=?;Furin counterscr=6%[17.3 µM];NS23 peptide cs=-11%[17.2 µM];Papain counter=-4%[17.2 µM];nsP2pro confirm=-28%[8.62 µM];HCV NS3 4A cs=i
Cc1ccc(S(=O)(=O)Nc2cc(Br)ccc2C(=O)Nc2nc(-c3ccccc3)cs2)cc1	i
CNc1nc2c(s1)C(c1cccc(F)c1)CC(=O)N2 (centres undefined)	3.2µM*	nsP2 cell sec=44%;CHIKV NSP2 FL=?;Furin counterscr=8%;NS23 peptide cs=10µM*;Papain counter=55%;nsP2pro confirm=5.7µM*;HCV NS3 4A cs=i
Cc1cccc(C(=O)Nc2ccc(N3CCN(c4ccc(F)cc4)CC3)c(C(=O)O)c2)c1	?	nsP2 cell sec=50%;CHIKV NSP2 FL=7.3µM*;Furin counterscr=-23%;NS23 peptide cs=16µM*;Papain counter=-3%;nsP2pro confirm=9µM*;HCV NS3 4A cs=4.1µM*

Compound activity (PubChem)
